Paper PMC5540273 (PLoS ONE, 2017)

What was measured:
Settings in all cases: concentration: 1 μM, replicates: in singlicate; n = 1
[1] = tested on: RIOK1
[2] = tested on: RIOK2
[3] = tested on: RIOK3
[4] = tested on: RIPK1
[5] = tested on: RIPK2
[6] = tested on: RIPK4
[7] = tested on: RIPK5
[8] = tested on: ROCK1
[9] = tested on: ROCK2
[10] = tested on: ROS1
[11] = tested on: RPS6KA4(Kin.Dom.1-N-terminal)
[12] = tested on: RPS6KA4(Kin.Dom.2-C-terminal)
[13] = tested on: RPS6KA5(Kin.Dom.1-N-terminal)
[14] = tested on: RPS6KA5(Kin.Dom.2-C-terminal)
[15] = tested on: T1, RSK1(Kin.Dom.1-N-terminal)
T1 construct: gene RPS6KA1

[16] = tested on: T2, RSK1(Kin.Dom.2-C-terminal)
T2 construct: gene RPS6KA1

[17] = tested on: T3, RSK2(Kin.Dom.1-N-terminal)
T3 construct: gene RPS6KA3

[18] = tested on: T4, RSK2(Kin.Dom.2-C-terminal)
T4 construct: gene RPS6KA3

[19] = tested on: T5, RSK3(Kin.Dom.1-N-terminal)
T5 construct: gene RPS6KA2

[20] = tested on: T6, RSK3(Kin.Dom.2-C-terminal)
T6 construct: gene RPS6KA2
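Further: KINOMEscan kinase panel screen.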

| Compound | %Inh [1] [%] | %Inh [2] [%] | %Inh [3] [%] | %Inh [4] [%] | %Inh [5] [%] | %Inh [6] [%] | %Inh [7] [%] | %Inh [8] [%] | %Inh [9] [%] | %Inh [10] [%] | %Inh [11] [%] | %Inh [12] [%] | %Inh [13] [%] | %Inh [14] [%] | %Inh [15] [%] | %Inh [16] [%] | %Inh [17] [%] | %Inh [18] [%] | %Inh [19] [%] | %Inh [20] [%] |
| --- | --- | --- | --- | --- | --- | --- | --- | --- | --- | --- | --- | --- | --- | --- | --- | --- | --- | --- | --- | --- |
| Cc1ccc(C(=O)N2CC[C@@H](O)C2)cc1-n1c(C)cc(OCc2ccc(F)cc2F)c(Br)c1=O | 12 | 0 | 29 | 0 | 46 | 0 | 0 | 0 | 0 | 0 | 2 | 0 | 0 | 0 | 0 | 0 | 0 | 0 | 0 | 18 |
| C[C@@H]1CC[C@@H](C(=O)Nc2ccccc2)CN1c1cc(-c2ccc3c(N)n[nH]c3c2)nc(N)n1 [GSK2286062] | 48 | 52 | 20 | 31 | 0 | 0 | 0 | 14 | 35 | 14 | 4 | 0 | 6 | 2 | 14 | 3 | 7 | 19 | 2 | 24 |
| CN(c1ccc(NC(=O)Nc2cc(C(F)(F)F)ccc2F)cc1)c1ccnc(Nc2ccc(S(N)(=O)=O)cc2)n1 [GW809893] | 24 | 2 | 40 | 99.1 | 73 | 26 | 47 | 0 | 24 | 95.9 | 26 | 1 | 14 | 4 | 100 | 0 | 8 | 28 | 35 | 0 |
| Cc1cccc(NC(=O)Nc2ccc(Oc3ncnc4ccn(C)c34)cc2)c1 | 0 | 0 | 24 | 0 | 11 | 0 | 5 | 0 | 0 | 0 | 0 | 0 | 0 | 0 | 0 | 0 | 0 | 2 | 0 | 0 |
| Cc1ccc(C(=O)Nc2ccc(Nc3ccnc4cc(-c5nccs5)ccc34)cc2O)cc1.Cl [GW494702] | 27 | 7 | 0 | 0 | 49 | 13 | 0 | 18 | 12 | 0 | 0 | 0 | 0 | 0 | 0 | 0 | 0 | 30 | 11 | 0 |
| CCn1c(-c2nonc2N)nc2c(C#CC(C)(C)O)nc(OC[C@H](N)c3ccccc3)cc21 [GSK943949] | 11 | 0 | 4 | 4 | 0 | 7 | 29 | 59 | 91.9 | 2 | 0 | 57 | 6 | 0 | 59 | 0 | 0 | 0 | 0 | 0 |
| COc1ccc(CNC(=O)NC2CCN(c3ccnc(Nc4ccc(F)cc4)n3)CC2)cc1 [GSK1379788] | 28 | 0 | 0 | 0 | 0 | 12 | 0 | 12 | 31 | 26 | 0 | 0 | 7 | 9 | 18 | 0 | 0 | 5 | 0 | 0 |
| O=C(NC1CCN(c2ccnc(Nc3ccc(F)cc3)n2)C1)c1cc2ccccc2s1 (centres unmarked) [GSK1379716] | 27 | 0 | 33 | 0 | 9 | 3 | 13 | 39 | 29 | 36 | 17 | 0 | 29 | 0 | 22 | 13 | 4 | 0 | 20 | 4 |
| O=C(Nc1ccccc1F)NC1CCN(c2ccnc(Nc3ccc(F)cc3)n2)CC1 [GSK1379800] | 58 | 0 | 43 | 26 | 0 | 16 | 0 | 10 | 31 | 0 | 9 | 0 | 0 | 26 | 19 | 0 | 0 | 0 | 0 | 0 |
| CN1CCN(Cc2cccc(-c3ccc4c(Nc5ccc(Oc6ccccc6)cc5)ccnc4c3)c2)CC1 [GW578342] | 21 | 0 | 32 | 0 | 98.6 | 0 | 0 | 25 | 20 | 0 | 0 | 0 | 0 | 21 | 26 | 99.1 | 0 | 15 | 0 | 7 |
| Cn1cc(-c2ccc3c(c2)CCN3C(=O)Cc2cccc(Cl)c2)c2c(N)ncnc21 [GSK2606590] | 6 | 19 | 12 | 100 | 15 | 0 | 58 | 0 | 40 | 31 | 22 | 0 | 40 | 0 | 4 | 0 | 1 | 0 | 16 | 0 |
| COc1cc(Nc2nccc(-c3c(-c4cccc(NC(=O)c5c(F)cccc5F)c4)nn4ccccc34)n2)cc(OC)c1OC [GSK323521] | 34 | 14 | 0 | 93.9 | 79 | 0 | 67 | 0 | 6 | 0 | 25 | 0 | 27 | 0 | 5 | 14 | 32 | 47 | 25 | 9 |
| CSc1cccc2c(-c3ccncn3)c(-c3ccc(F)cc3)nn12 [GW514786] | 45 | 0 | 21 | 0 | 43 | 0 | 19 | 13 | 19 | 0 | 28 | 0 | 3 | 7 | 5 | 38 | 0 | 11 | 11 | 0 |
| Cc1ccc(C)c(NC(=O)NC2CCN(c3ccnc(Nc4ccc(F)cc4)n3)C2)c1 (centres unmarked) [GSK1379720] | 23 | 0 | 0 | 0 | 0 | 6 | 0 | 0 | 29 | 0 | 8 | 0 | 0 | 22 | 13 | 0 | 3 | 0 | 0 | 0 |
| c1ccc(Oc2ccc(Nc3ccnc4cc(-c5ccc(CNCCN6CCOCC6)o5)ccc34)cc2)nc1 [GW567145] | 0 | 0 | 0 | 0 | 93.5 | 0 | 1 | 4 | 40 | 0 | 0 | 0 | 0 | 0 | 93.3 | 0 | 0 | 0 | 0 | 0 |
| COCCOCCOc1cc2ncc3c4ccc(C#N)cc4[nH]c3c2cc1OC | 99.4 | 0 | 83 | 20 | 0 | 17 | 0 | 96.9 | 99.2 | 51 | 0 | 0 | 0 | 44 | 0 | 0 | 79 | 2 | 46 | 8 |
| CN(C)Cc1ccc(-c2ccc3c(Nc4ccc(Oc5ccccn5)cc4)ccnc3c2)o1 [GW567148] | 8 | 4 | 0 | 0 | 95.3 | 0 | 0 | 6 | 11 | 0 | 2 | 0 | 4 | 0 | 0 | 0 | 1 | 0 | 0 | 0 |
| O=C(Nc1cccc(-c2nn3ccccc3c2-c2ccnc(Nc3cccc(C(F)(F)F)c3)n2)c1)c1c(F)cccc1F [GSK292658] | 17 | 6 | 0 | 7 | 63 | 0 | 0 | 0 | 1 | 0 | 10 | 0 | 18 | 0 | 81 | 0 | 3 | 5 | 0 | 14 |
| CN1CCN(CCCNc2nccc(-c3c(-c4ccc(F)cc4)nn4cc(C(F)(F)F)ccc34)n2)CC1 [GW621581] | 28 | 4 | 0 | 0 | 52 | 0 | 0 | 0 | 26 | 0 | 10 | 0 | 26 | 0 | 0 | 44 | 0 | 17 | 10 | 0 |
